Experimental data published in PubChem BioAssay (EPA / NIEHS).
Where a structure was tested more than once in an assay, its records may differ in their call. The source made the active and inactive calls. Rule for the calls: active = hit-call score of the fitted dose curve at least 0.9, where 1 is the maximum; inactive = score below 0.9.

Molecular target: Bile acid receptor (Homo sapiens) (UniProt Q96RI1)
Assay: ATG_IR1_CIS: Attagene CIS-FACTORIAL HepG2 Assay for human Nuclear Receptor Subfamily 1 Group H Member 4 (NR1H4), IR1 submotif (AID 2282946)
Conditions: IR1 reporter transcription, actives raise or lower the signal
How it was run: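 HepG2 cells transiently transfected with multiple cis-promoter-driven reporter units to measure endogenous transcription factor activity; 24 h exposure. Reporter mRNA read by RT-PCR, FAM labelling, HpaI digestion and capillary electrophoresis. Bidirectional fit versus DMSO.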

Chain of Bile acid receptor (Homo sapiens) (Q96RI1 whole entry, looked up): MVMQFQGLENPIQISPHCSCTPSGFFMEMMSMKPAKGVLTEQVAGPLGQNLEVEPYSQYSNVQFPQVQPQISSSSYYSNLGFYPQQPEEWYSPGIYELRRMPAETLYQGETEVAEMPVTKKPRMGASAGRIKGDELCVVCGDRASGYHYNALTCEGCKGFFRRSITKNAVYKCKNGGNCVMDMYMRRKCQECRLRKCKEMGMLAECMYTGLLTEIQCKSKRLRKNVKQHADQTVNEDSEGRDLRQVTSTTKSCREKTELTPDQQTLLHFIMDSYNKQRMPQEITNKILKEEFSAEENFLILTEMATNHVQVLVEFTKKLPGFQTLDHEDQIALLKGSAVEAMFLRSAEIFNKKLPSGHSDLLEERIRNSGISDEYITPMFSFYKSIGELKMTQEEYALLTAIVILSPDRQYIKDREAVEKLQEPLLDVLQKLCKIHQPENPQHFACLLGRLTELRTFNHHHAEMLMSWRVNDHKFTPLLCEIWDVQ

SMILES	outcome	AC50
CCCOC(=O)c1ccc(C(=O)OCCC)nc1	inactive	–
O=C(Nc1ccc([N+](=O)[O-])cc1Cl)c1cc(Cl)ccc1O	inactive	–
COc1nc(C)nc(NC(=O)NS(=O)(=O)c2ccccc2OCCCl)n1	inactive	8.66 µM (active)
N#CSCSc1nc2ccccc2s1	inactive	–
CCC(O)=C1C(=O)CC(C(=O)O)CC1=O (stereo not drawn)	inactive	–
C[C@]12C[C@H](O)[C@H]3[C@@H](CCC4=CC(=O)CC[C@@]43C)[C@@H]1CC[C@@H]2C(=O)CO	inactive	–
O=C(O)C1(C(=O)Nc2ccc(Cl)cc2Cl)CC1	inactive	–
CC(C)CCCCCCc1ccc(O)cc1	inactive	17.9 µM (active)
CCCCOC(=O)[C@@H](C)Oc1ccc(Oc2ccc(C(F)(F)F)cn2)cc1	inactive	–
CCOC(=O)[C@H](C)Oc1ccc(Oc2nc3ccc(Cl)cc3o2)cc1	inactive	–
CCCCOC(=O)C(C)Oc1ccc(Oc2ccc(C(F)(F)F)cn2)cc1 (stereo not drawn)	inactive	–
CCOC(=O)C(C)Oc1ccc(Oc2nc3ccc(Cl)cc3o2)cc1 (stereo not drawn)	inactive	–
CCN(CC)C(=O)c1cccc(C)c1	inactive	–
COC(=O)c1cccc(C)c1S(=O)(=O)NC(=O)Nc1nc(OCC(F)(F)F)nc(N(C)C)n1	inactive	–
OB(O)O	inactive	–
CCCCOCCOCCOCc1cc2c(cc1CCC)OCO2	inactive	–

Tested on: not listed separately
Assay: ATG_GRE_CIS: Attagene CIS-FACTORIAL HepG2 Assay for human Glucocorticoid Response Elements (GRE) (AID 2282947)
Conditions: HepG2 GRE cis-reporter, Attagene multiplex mRNA; actives raise or lower the signal
How it was run: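 Endogenous transcription factor activity is read through cis-element reporter constructs transiently transfected into HepG2 cells. After 24 h treatment, labelled RT-PCR products are resolved by capillary electrophoresis; DMSO sets baseline for bidirectional curve fitting.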

SMILES	outcome	AC50
CC1(C)C(C=C(Cl)Cl)C1C(=O)OCc1cccc(Oc2ccccc2)c1 (stereo not drawn)	inactive	–
CCCOC(=O)c1ccc(C(=O)OCCC)nc1	inactive	–
O=C(Nc1ccc([N+](=O)[O-])cc1Cl)c1cc(Cl)ccc1O	inactive	–
COc1nc(C)nc(NC(=O)NS(=O)(=O)c2ccccc2OCCCl)n1	inactive	–
N#CSCSc1nc2ccccc2s1	inactive	–
CCC(O)=C1C(=O)CC(C(=O)O)CC1=O (stereo not drawn)	inactive	–
CSC(=O)c1cccc2nnsc12	inactive	–
C[C@]12C[C@H](O)[C@H]3[C@@H](CCC4=CC(=O)CC[C@@]43C)[C@@H]1CC[C@@H]2C(=O)CO	inactive	26.6 µM (active)
COC(=O)c1ccc(I)cc1S(=O)(=O)NC(=O)Nc1nc(C)nc(OC)n1	inactive	–
CC(=O)S[C@@H]1CC2=CC(=O)CC[C@]2(C)[C@H]2CC[C@@]3(C)[C@@H](CC[C@@]34CCC(=O)O4)[C@H]12	inactive	–
CC(C)CCCCCCc1ccc(O)cc1	inactive	–
CCCCOC(=O)[C@@H](C)Oc1ccc(Oc2ccc(C(F)(F)F)cn2)cc1	inactive	–
C#C[C@]1(O)CC[C@H]2[C@@H]3CCC4=CC(=O)CC[C@@H]4[C@H]3CC[C@@]21CC	inactive	–
CCCCC(CC)COC(=O)c1ccccc1C(=O)O (stereo not drawn)	inactive	–
CCOC(=O)[C@H](C)Oc1ccc(Oc2nc3ccc(Cl)cc3o2)cc1	inactive	–
CCCCOC(=O)C(C)Oc1ccc(Oc2ccc(C(F)(F)F)cn2)cc1 (stereo not drawn)	inactive	–
CCCCC(CC)CN1C(=O)C2C3C=CC(C3)C2C1=O (stereo not drawn)	inactive	–
CCOC(=O)C(C)Oc1ccc(Oc2nc3ccc(Cl)cc3o2)cc1 (stereo not drawn)	inactive	–
CCN(CC)C(=O)c1cccc(C)c1	inactive	–
COC(=O)c1cccc(C)c1S(=O)(=O)NC(=O)Nc1nc(OCC(F)(F)F)nc(N(C)C)n1	inactive	–
OB(O)O	inactive	–
CCCN(CCC)C(=O)SCC	inactive	–
CCOC(=O)COc1cc(-n2ncc(C(F)(F)F)c(C)c2=O)c(F)cc1Cl	inactive	–
CCCCCOC(=O)COc1cc(N2C(=O)C3=C(CCCC3)C2=O)c(F)cc1Cl	inactive	–
